Columns and labels:
[1] = biological target: Dual specificity protein kinase CLK3 (Homo sapiens) (UniProt P49761); details: at 1 µM;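 further: each value is the mean inhibition of CLK3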
[2] = biological target: Dual specificity tyrosine-phosphorylation-regulated kinase 1A (Homo sapiens) (UniProt Q13627); details: at 0.1 µM
[3] = biological target: Dual specificity tyrosine-phosphorylation-regulated kinase 1A (Homo sapiens) (UniProt Q13627); details: at 1 µM
[4] = biological target: Dual specificity tyrosine-phosphorylation-regulated kinase 1B (Homo sapiens) (UniProt Q9Y463); details: at 0.1 µM
Dual specificity tyrosine-phosphorylation-regulated kinase 1B (Homo sapiens), sequence (Q9Y463 whole entry, looked up): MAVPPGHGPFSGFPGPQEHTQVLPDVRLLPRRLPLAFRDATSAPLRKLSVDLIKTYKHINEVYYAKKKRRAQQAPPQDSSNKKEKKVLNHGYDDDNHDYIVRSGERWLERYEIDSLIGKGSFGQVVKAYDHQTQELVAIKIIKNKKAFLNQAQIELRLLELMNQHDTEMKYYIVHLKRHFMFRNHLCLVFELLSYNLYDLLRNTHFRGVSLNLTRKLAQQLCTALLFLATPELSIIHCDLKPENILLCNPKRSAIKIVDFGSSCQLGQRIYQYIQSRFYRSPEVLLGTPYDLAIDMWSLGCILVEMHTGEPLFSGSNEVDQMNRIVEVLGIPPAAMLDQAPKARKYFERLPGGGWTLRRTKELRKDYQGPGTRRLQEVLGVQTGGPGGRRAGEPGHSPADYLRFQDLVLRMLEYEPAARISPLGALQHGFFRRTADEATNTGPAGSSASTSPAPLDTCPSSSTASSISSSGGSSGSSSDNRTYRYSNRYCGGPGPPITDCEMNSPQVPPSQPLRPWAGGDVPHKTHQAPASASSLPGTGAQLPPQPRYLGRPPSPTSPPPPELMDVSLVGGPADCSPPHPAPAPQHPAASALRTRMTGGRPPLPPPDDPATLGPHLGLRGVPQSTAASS

[5] = biological target: Dual specificity tyrosine-phosphorylation-regulated kinase 1B (Homo sapiens) (UniProt Q9Y463); details: at 1 µM
[6] = biological target: T1, Dual specificity tyrosine-phosphorylation-regulated kinase 2 (Homo sapiens) (UniProt Q92630); details: at 0.1 µM
T1 sequence (whole entry): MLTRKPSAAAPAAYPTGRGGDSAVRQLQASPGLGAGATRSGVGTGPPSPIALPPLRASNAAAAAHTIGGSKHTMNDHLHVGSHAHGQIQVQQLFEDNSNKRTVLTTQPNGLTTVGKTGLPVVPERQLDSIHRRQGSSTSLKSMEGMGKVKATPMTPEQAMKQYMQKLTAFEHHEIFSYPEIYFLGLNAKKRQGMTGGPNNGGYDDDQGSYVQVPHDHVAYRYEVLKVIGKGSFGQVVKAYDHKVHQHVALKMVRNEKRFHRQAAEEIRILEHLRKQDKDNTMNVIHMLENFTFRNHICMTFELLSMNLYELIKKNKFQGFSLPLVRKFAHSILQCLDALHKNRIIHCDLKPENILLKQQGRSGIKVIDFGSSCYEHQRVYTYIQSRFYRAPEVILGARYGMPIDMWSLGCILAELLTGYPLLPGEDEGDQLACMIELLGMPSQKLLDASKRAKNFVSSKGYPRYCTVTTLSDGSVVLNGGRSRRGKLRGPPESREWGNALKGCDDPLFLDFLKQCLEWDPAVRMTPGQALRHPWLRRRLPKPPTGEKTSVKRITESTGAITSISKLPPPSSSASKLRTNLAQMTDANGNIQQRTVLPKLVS

[7] = biological target: T1, Dual specificity tyrosine-phosphorylation-regulated kinase 2 (Homo sapiens); details: at 1 µM
[8] = biological target: Glycogen synthase kinase-3 alpha (Homo sapiens) (UniProt P49840); details: at 0.1 µM
Glycogen synthase kinase-3 alpha (Homo sapiens), sequence (P49840 2-483 limits assumed): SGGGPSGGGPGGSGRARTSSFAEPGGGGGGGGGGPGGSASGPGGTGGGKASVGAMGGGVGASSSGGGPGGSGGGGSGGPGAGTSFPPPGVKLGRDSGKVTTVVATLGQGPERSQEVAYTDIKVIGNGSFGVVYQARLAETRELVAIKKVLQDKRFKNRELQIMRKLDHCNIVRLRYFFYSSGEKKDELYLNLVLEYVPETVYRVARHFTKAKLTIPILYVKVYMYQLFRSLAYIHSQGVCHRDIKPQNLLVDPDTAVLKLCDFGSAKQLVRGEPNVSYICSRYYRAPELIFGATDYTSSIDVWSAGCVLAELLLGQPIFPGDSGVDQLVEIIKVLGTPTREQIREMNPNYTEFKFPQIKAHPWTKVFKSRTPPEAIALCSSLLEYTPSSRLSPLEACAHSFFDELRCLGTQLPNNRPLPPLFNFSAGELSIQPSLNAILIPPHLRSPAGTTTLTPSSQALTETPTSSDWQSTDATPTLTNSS

[9] = biological target: Glycogen synthase kinase-3 alpha (Homo sapiens) (UniProt P49840); details: at 1 µM
[10] = biological target: Glycogen synthase kinase-3 beta (Homo sapiens) (UniProt P49841); details: at 0.1 µM
Glycogen synthase kinase-3 beta (Homo sapiens), sequence (P49841 whole entry, looked up): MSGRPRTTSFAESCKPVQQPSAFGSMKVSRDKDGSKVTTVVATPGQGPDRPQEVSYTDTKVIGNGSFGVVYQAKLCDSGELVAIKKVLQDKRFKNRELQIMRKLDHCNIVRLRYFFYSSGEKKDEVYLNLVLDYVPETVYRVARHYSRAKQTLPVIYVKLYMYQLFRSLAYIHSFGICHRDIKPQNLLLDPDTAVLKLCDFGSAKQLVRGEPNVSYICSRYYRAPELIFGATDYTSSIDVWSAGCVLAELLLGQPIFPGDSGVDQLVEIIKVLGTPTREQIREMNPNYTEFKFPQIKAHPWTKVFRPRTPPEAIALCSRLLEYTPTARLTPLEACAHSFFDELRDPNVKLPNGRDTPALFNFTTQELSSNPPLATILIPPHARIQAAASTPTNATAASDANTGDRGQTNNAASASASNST

[11] = biological target: Glycogen synthase kinase-3 beta (Homo sapiens) (UniProt P49841); details: at 1 µM
[12] = biological target: Homeodomain-interacting protein kinase 1 (Homo sapiens) (UniProt Q86Z02); details: at 0.1 µM
Homeodomain-interacting protein kinase 1 (Homo sapiens), sequence (Q86Z02 whole entry, looked up): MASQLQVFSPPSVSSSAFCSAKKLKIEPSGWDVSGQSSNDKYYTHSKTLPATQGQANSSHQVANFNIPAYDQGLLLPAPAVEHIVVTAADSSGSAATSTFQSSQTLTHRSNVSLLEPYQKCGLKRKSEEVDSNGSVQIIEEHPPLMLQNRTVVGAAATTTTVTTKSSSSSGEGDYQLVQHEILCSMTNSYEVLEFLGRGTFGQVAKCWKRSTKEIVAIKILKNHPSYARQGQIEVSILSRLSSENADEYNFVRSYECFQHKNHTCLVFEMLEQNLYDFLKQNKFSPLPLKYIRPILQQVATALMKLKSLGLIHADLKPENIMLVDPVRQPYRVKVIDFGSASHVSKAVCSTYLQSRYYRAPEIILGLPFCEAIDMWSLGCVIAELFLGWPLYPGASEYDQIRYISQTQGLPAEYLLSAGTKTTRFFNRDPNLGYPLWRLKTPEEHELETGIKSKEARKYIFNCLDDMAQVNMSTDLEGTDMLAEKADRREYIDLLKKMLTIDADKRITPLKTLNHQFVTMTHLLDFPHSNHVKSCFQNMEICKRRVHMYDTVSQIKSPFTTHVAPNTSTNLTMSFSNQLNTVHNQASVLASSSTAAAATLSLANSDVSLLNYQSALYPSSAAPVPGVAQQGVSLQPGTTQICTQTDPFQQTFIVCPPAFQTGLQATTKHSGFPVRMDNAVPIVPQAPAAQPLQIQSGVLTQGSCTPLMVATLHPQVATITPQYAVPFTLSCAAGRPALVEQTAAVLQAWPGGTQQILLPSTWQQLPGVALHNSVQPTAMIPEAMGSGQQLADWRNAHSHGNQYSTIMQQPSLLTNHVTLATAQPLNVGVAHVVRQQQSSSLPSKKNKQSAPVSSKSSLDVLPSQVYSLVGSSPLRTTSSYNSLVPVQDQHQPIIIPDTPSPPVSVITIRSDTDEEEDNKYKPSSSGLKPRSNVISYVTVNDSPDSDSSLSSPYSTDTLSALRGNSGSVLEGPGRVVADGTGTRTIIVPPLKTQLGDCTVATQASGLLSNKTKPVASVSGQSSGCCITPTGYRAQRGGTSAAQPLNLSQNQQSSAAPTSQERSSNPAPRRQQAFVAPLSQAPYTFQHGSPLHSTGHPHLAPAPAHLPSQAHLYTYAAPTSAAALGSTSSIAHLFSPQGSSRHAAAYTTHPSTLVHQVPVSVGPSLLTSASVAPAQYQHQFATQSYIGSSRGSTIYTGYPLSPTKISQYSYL

[13] = biological target: Homeodomain-interacting protein kinase 1 (Homo sapiens) (UniProt Q86Z02); details: at 1 µM
[14] = biological target: T2, Homeodomain-interacting protein kinase 4 (Homo sapiens) (UniProt Q8NE63); details: at 0.1 µM
T2 sequence (whole entry): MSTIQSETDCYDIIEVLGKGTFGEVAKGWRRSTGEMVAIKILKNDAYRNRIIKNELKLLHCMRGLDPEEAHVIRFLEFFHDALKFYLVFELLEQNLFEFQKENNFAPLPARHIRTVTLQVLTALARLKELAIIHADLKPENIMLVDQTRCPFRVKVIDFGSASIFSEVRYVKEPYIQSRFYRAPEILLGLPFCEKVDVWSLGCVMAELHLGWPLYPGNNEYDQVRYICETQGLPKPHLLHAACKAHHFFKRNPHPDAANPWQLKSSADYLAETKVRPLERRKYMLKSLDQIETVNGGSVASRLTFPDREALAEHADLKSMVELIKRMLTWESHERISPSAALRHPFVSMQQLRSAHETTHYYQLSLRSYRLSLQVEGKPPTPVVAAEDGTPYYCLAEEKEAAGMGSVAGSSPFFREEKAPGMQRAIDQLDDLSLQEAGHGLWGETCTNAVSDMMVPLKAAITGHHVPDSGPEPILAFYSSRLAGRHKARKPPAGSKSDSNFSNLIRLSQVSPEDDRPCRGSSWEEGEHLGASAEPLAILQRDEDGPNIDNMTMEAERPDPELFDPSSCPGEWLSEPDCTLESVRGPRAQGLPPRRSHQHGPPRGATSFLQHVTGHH

[15] = biological target: T2, Homeodomain-interacting protein kinase 4 (Homo sapiens); details: at 1 µM
[16] = biological target: Mitogen-activated protein kinase 9 (Homo sapiens) (UniProt P45984); details: at 0.1 µM
Mitogen-activated protein kinase 9 (Homo sapiens), sequence (P45984 whole entry, looked up): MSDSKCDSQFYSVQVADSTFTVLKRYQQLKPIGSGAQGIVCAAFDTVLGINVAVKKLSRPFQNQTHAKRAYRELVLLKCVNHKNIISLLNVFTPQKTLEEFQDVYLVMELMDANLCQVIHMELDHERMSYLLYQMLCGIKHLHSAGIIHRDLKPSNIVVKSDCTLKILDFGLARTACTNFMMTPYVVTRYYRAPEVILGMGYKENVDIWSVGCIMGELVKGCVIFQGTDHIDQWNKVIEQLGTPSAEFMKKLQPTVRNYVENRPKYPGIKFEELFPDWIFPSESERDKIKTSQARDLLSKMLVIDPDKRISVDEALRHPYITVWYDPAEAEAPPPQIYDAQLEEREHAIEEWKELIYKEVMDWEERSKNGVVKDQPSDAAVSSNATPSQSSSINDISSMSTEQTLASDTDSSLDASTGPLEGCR

[17] = biological target: Mitogen-activated protein kinase 9 (Homo sapiens) (UniProt P45984); details: at 1 µM
[18] = biological target: Mitogen-activated protein kinase 1 (Homo sapiens) (UniProt P28482); details: at 0.1 µM
Mitogen-activated protein kinase 1 (Homo sapiens), sequence (P28482 whole entry): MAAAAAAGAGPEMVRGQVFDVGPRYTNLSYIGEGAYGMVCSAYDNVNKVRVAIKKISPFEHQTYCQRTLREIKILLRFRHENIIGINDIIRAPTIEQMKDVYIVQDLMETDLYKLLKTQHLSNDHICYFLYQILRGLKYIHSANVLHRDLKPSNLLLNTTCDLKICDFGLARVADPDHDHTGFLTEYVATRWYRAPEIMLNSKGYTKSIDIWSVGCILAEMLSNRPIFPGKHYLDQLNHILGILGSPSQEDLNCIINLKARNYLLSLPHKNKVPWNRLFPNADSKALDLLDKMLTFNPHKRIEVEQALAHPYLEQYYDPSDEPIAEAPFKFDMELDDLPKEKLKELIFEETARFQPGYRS

[19] = biological target: Mitogen-activated protein kinase 1 (Homo sapiens) (UniProt P28482); details: at 1 µM
[20] = biological target: Mitogen-activated protein kinase 3 (Homo sapiens) (UniProt P27361); details: at 0.1 µM;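 further: each value is a mean inhibition figure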
Mitogen-activated protein kinase 3 (Homo sapiens), sequence (P27361 whole entry): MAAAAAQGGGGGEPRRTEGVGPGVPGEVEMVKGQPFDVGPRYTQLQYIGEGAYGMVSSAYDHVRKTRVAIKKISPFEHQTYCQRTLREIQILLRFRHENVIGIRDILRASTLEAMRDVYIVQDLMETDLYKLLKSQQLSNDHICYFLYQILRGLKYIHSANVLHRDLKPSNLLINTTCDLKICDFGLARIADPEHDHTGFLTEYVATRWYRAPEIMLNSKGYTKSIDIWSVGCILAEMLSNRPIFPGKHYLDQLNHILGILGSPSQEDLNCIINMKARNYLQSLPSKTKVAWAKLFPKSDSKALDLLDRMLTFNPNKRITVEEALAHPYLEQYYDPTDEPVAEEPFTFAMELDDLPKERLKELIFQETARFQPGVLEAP

Dual specificity protein kinase CLK3 (Homo sapiens), sequence (P49761 whole entry, looked up): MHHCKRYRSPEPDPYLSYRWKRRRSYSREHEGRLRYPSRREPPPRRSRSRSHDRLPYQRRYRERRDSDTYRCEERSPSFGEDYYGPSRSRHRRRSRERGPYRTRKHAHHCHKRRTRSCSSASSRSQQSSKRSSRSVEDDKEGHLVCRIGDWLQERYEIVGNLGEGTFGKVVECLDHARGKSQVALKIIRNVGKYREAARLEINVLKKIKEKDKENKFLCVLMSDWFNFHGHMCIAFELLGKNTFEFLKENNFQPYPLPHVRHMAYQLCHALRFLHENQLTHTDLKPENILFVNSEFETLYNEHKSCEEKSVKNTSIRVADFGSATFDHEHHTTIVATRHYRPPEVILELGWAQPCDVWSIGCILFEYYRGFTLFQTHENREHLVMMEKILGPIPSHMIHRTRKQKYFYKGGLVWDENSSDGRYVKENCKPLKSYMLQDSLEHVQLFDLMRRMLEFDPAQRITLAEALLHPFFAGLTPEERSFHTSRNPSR

Structure (SMILES)	inhibition [1] [%]	inhibition [2] [%]	inhibition [3] [%]	inhibition [4] [%]	inhibition [5] [%]	inhibition [6] [%]	inhibition [7] [%]	inhibition [8] [%]	inhibition [9] [%]	inhibition [10] [%]	inhibition [11] [%]	inhibition [12] [%]	inhibition [13] [%]	inhibition [14] [%]	inhibition [15] [%]	inhibition [16] [%]	inhibition [17] [%]	inhibition [18] [%]	inhibition [19] [%]	inhibition [20] [%]
COc1ccc(-c2oc3ncnc(N)c3c2-c2ccc(NC(=O)Nc3cc(C(F)(F)F)ccc3F)cc2)cc1	4.8	0.67	2.07	-0.07	2.26	1.92	5.52	3.93	17.3	3.17	15.2	13.5	62	68.7	88.8	7.38	19.9	7.13	6.23	3.48
CN1CCC(n2cnc(-c3ccc(F)cc3)c2-c2ccnc(N)n2)CC1	1.25	1.69	6.19	0.68	2.08	2.29	12.5	1.36	7.39	1.11	8.08	3.64	24.8	1.91	16.7	2.6	11.3	0.3	2.71	3.88
CCNC(=O)O[C@H]1CN[C@H](C#Cc2cc3ncnc(Nc4ccc(OCc5cccc(F)c5)c(Cl)c4)c3s2)C1	2.52	1.66	3.98	0.74	1.59	3.13	5.14	3.4	9.61	2.01	8.04	2.47	5.41	2.15	0.62	1.6	4.37	1.5	2.66	0.46
COC(=O)Nc1nc2ccc(S(=O)(=O)c3ccc(NC(=O)Nc4cc(C(F)(F)F)ccc4F)cc3)cc2[nH]1	0.84	1.81	3.41	0.89	0.66	2.74	3.12	2.8	7.37	0.8	7.61	-0.95	0.3	-0.96	1.06	3.14	3.4	1.4	2.17	3
N#Cc1c(NC(=O)CN2CCOCC2)sc2c1CCCC2	7.77	7.33	11	4.95	8.26	1.96	4.75	10.6	9.38	11	7.42	6.67	10.1	7.62	6.09	4.4	9.83	4.06	4.79	3.09
CNC(=O)c1cc(-c2ccc(F)cc2)cc(-c2ccc(S(=O)(=O)N3CCCC3)cc2)c1N	1.45	2.86	3.9	-1.54	-0.38	2.23	2.03	3.5	5.1	2.65	4.74	-2.69	-0.12	-0.78	0.3	1.82	2.81	4.15	4.03	2.42
CCn1c(-c2nonc2N)nc2cnc(Oc3cccc(NC(=O)c4ccc(N(C)C)cc4)c3)cc21	0.75	0.93	5.38	-0.45	4.48	1	2.79	8.94	46.6	6.2	41	-2.28	1.69	-1.11	3.8	2.94	3.41	1.18	3.77	1.53
COc1cccc(-n2ncc3c(N/N=C/c4ccc(F)cc4)ncnc32)c1	6.29	6.93	24.2	4.09	16.3	5.25	18.8	64	87.7	54.6	83	11.9	27.1	9.35	20.9	1.94	4.28	5.5	2.32	2.41
Nc1nc(-c2cccc(Cl)c2)c(-c2ccc3ncccc3n2)s1	3.8	6.62	31.8	-0.12	12.7	3.16	5.31	3.74	11.2	2.21	7.52	2.34	6.93	2.76	13.9	5.19	13.9	6.28	6.55	5.26
CCN(CC)S(=O)(=O)c1ccc(OC)c(Nc2ncc(-c3ccccc3)o2)c1	8.6	1.08	10.9	1.93	14.7	1.64	6.15	0.34	2.7	0.79	3.89	1.49	10.2	2.17	17.8	2.31	1.02	-1.7	-0.08	1.68
CCn1cc(-c2ccnc3[nH]ccc23)c(-c2cccc(NC(=O)Nc3ccc(OCc4ccccc4)cc3)c2)n1	-1.48	-3.22	-2.65	-1.6	-0.5	-0.82	-4.73	2.29	3.64	1.77	3.94	-3.5	-1.09	-1.8	-0.81	0.84	1.92	1.51	0.25	1.98
O=C(Nc1n[nH]c2cc(-c3ccc(F)cc3)ccc12)C1CC1	1.03	3.64	11	1.08	7.73	2.57	2.75	3.8	14.7	2.61	14.9	-2.89	2.09	0.01	1.78	2.97	3.68	1.79	4.65	1.72
FC(F)(F)c1cccc(-c2nn3ncccc3c2-c2ccnc(Nc3ccc4c(c3)OCCO4)n2)c1	0.79	1.23	2.77	0.78	0.83	2.54	3.26	5.83	22.4	5.36	33.3	-2.65	3.4	-0.63	3.75	4.15	20.4	1.58	4.01	1.85
CC(=O)NCc1cccc(C#Cc2cncnc2Nc2ccc(OCc3cccc(F)c3)c(Cl)c2)c1	0.27	1.8	6.71	0.66	1.17	1.17	-0.66	3.24	8.35	2.82	7.42	-1.17	0.08	-1.54	2.87	0.88	0.54	0.71	1.78	-0.54
CNC(=O)c1cccc(C#Cc2cncnc2Nc2ccc(OCc3cccc(F)c3)c(Cl)c2)c1	-0.52	-0.33	1.36	0.13	1	0.97	1.82	1.09	3.8	0.4	6.56	1.69	4.07	1.01	4.65	-2.46	1.25	1.53	0.6	2.46
CCCN1CCC(c2ccc(Nc3nc(Nc4cc(F)ccc4C(N)=O)c4cc[nH]c4n3)c(OC)c2)CC1	22	63.1	81.9	65.2	81.9	10.3	49	6.12	8.5	4.67	9.55	49.2	81.5	59.6	84.6	68	83.8	9.4	30.2	4.94
Cc1ccc2c(-c3ccnc(Nc4ccccc4)n3)c(-c3ccc(F)cc3)nn2n1	1.61	0.7	5.42	1	3.35	3.2	2.94	9.81	44.8	22.4	66.7	-0.41	7.55	2.12	4.2	44	81.2	4.23	10.5	3.56
COc1ccc(-c2cc(-c3c[nH]nc3-c3ccccn3)ccn2)cc1	1.7	2.83	6.71	-0.15	2.54	4.14	3.1	3.67	5.27	3.56	6.22	4.42	4.88	2.68	-2.34	4.47	9.74	4.07	5.26	3.56
COc1cc(/C=N/Nc2ncnc3[nH]ncc23)ccc1O	13.2	12.5	45.1	6.29	31.6	7.46	44.8	9.63	41.7	7	24.5	9.37	39.4	5.91	23	1.89	5.5	3.68	4.72	2.18
COC(=O)Nc1nc2ccc(Oc3ccc(NC(=O)Nc4cccc(Cl)c4)cc3)cc2[nH]1	-1.09	-1.75	-2.75	-1.02	-0.33	1.12	-2.41	3.91	3.54	2.92	4.55	-1.97	-0.94	2.35	14.8	1.98	5.76	1.02	1.55	-0.95
[O-][S+]1CCN(Cc2ccc(-c3ccc4ncnc(Nc5ccc(OCc6cccc(F)c6)c(Cl)c5)c4c3)o2)CC1	1.25	4.05	3.96	0.06	1.57	4.92	4.13	3.26	5.28	3.06	4.76	-2.75	1.62	0.28	0.6	3.35	1.33	7.21	6.45	5.68
